Gli-Sufu antag: blocks Gli-Sufu signaling in a luciferase reporter | Sufu-KO-LIGHT fibroblasts, Gli luciferase reporter luminescence | inhibition, % at 5 µM | hit rate 0.74% among 340,000 | AID 588413;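 active means inhibition above about 55%, limit read from the data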
GalR3 antagonist: blocks the human galanin receptor 3; O60755; HEK293 GalR3-CNG cAMP membrane potential fluorescence; galR3 body fused to GalR1 C-terminus; inhibition, % at 3 µM; hit rate 0.44% among 360,000; AID 651719;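 active means inhibition above the screen-wide average plus 3 SD, cut at about 13% in these data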;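 further: forskolin and galanin both at EC90 stimulate the cells; cAMP rise reported by CNG channel membrane potential dye signal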
Target sequence (O60755 1-299 limits assumed): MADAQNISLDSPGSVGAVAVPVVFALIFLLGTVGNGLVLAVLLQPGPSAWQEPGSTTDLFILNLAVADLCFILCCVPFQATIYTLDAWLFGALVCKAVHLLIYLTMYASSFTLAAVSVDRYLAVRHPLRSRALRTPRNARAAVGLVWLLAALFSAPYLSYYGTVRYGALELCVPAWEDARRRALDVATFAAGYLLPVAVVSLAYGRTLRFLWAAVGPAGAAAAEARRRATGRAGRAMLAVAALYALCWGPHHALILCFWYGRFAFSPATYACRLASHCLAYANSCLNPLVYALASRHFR
NR2F2 inh: blocks human COUP-TFII nuclear receptor | P24468 | HEK293T NGFI-A luciferase reporter, luminescence | inhibition, % at 8.6 µM | hit rate 0.7% among 370,000 | AID 686940;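 active means inhibition above a per-plate cutoff, mean inhibition of test wells between control levels plus 3 SD, cut at about 38% in these data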;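 further: cells cotransfected with COUP-TFII expression vector driving the NGFI-A reporter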
Target sequence (P24468 whole entry, looked up): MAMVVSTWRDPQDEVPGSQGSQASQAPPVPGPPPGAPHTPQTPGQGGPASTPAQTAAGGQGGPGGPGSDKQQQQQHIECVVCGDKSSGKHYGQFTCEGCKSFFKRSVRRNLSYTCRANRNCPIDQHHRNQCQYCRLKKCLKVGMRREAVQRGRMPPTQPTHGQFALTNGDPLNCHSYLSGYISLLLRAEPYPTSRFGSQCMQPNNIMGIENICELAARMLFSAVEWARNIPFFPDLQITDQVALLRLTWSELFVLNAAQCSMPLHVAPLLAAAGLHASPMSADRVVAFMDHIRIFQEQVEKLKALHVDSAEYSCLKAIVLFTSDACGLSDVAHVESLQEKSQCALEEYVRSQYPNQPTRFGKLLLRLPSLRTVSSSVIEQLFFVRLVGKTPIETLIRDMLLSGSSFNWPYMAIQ
697 NFkB inh: lowers PMA/ionomycin-induced NF-kB signal in 697 B cells. 697 B-cell NF-kB luciferase reporter, 16 h. AID 435022. hit rate 0.33% among 330,000. inhibition, % at 4 µM; in the data active means inhibition above about 35%
Jurkat NFkB inh: lowers PMA/ionomycin-induced NF-kB signal in Jurkat cells. AID 435003. hit rate 0.53% among 330,000. inhibition, % at 4 µM. PMA/ionomycin-induced NF-kB luciferase reporter, luminescence; in the data active means inhibition above about 50%
GalR3 antag conf: confirmation of human galanin receptor 3 antagonists | shares compounds with GalR3 antagonist | hit rate 59% among 1,600 | inhibition, % at 3 µM | AID 652245 | HEK293 GalR3 CNG cAMP biosensor, membrane potential fluorescence; galR3 fused to GalR1 carboxy tail; challenged with forskolin and galanin at EC90;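 active means inhibition above the primary screen's cutoff, the mean inhibition of all screened compounds plus 3 SD, cut at about 13% in these data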
CNG parental: counter-screen for GalR3 antagonists: nonspecific agonists in parental HEK-CNG cells. activation, % at 3 µM. AID 652268. hit rate 10% among 1,600. HEK293-CNG parental cells, cAMP membrane potential fluorescence; normalised: DMSO wells 0%, forskolin wells 100%. shares compounds with GalR3 antagonist; in the data active means activation above about 1.3%
Large screens that a line does not name were inactive (follow-up assays come after a bar, where shown). This is a sample that favours compounds with a hit; in the whole collection about 2% have one here.

CSc1ccc(C=NNC(=O)c2cc(-c3ccc(Cl)cc3)n[nH]2)cc1	none (no result: Gli-Sufu antag, GalR3 antagonist, 697 NFkB inh, Jurkat NFkB inh)
COc1cc(CCCN2C(=O)C(=O)NC[C@@H]2Cc2ccc(O)cc2)cc(OC)c1OC	GalR3 antagonist 16 | GalR3 antag conf inactive | CNG parental inactive
Cc1c(C(=O)N2CCc3ccccc32)cnn1C	none (no result: GalR3 antagonist) | GalR3 antag conf inactive | CNG parental inactive
CC(=O)c1ccc(NC(=O)c2ccc(C)c(Br)c2)cc1	none
C#CCOCCOCCOCCNc1nc(N2CCN(C(=O)[C@H]([C@@H](C)CC)n3cc(CCC(=O)O)nn3)CC2)nc(N2CCN(C(=O)[C@H](CCCCN)n3cc(CCC(=O)O)nn3)CC2)n1	none (no result: GalR3 antagonist, 697 NFkB inh, Jurkat NFkB inh) | GalR3 antag conf inactive | CNG parental inactive
COc1ccc(CC(=O)N2CCN(c3ccc(C4=NNC(=O)CC4C)cc3)CC2)cc1 (stereo not given)	GalR3 antagonist 76 | GalR3 antag conf 87 | CNG parental inactive
CC(C)=C1Cc2ccccc2C1=O	GalR3 antagonist 13.4 | GalR3 antag conf inactive | CNG parental inactive
COc1cc(/C=C/c2nc3ccccc3s2)cc(OC)c1O	none
CC(C)c1ccc(NC(=O)O[C@@H]2CC[C@@]34CCCN3C(=O)CCC[C@H]4C2)cc1	none (no result: Gli-Sufu antag, GalR3 antagonist, 697 NFkB inh, Jurkat NFkB inh)
COc1cc(/C=C2\SC(=Nc3c(C)n(C)n(-c4ccccc4)c3=O)NC2=O)ccc1O	GalR3 antagonist 31 (no result: 697 NFkB inh, Jurkat NFkB inh) | GalR3 antag conf 34 | CNG parental inactive
Cc1ccc(-c2cc(N)nc(-c3ccccc3)c2)cc1	none
Cc1cccc(-n2c(SCC(=O)N3CC(=O)Nc4ccccc43)nc3ccccc3c2=O)c1	GalR3 antagonist 14.7 | GalR3 antag conf inactive | CNG parental inactive
CCCCNc1nc(NCc2ccccc2)nc2ccccc12	none (no result: Gli-Sufu antag, 697 NFkB inh, Jurkat NFkB inh)
COC(=O)[C@]12C[C@H](CC(=O)NCCC(C)C)C(=O)N(CCc3ccc(OC)c(OC)c3)C1=C[C@H](C1CCCC1)O[C@@H]2C	none (no result: Gli-Sufu antag, GalR3 antagonist, 697 NFkB inh, Jurkat NFkB inh)
O=C(NC(Nc1ncc(S(=O)(=O)c2ccc([N+](=O)[O-])cc2)s1)(C(F)(F)F)C(F)(F)F)c1ccc(Cl)cc1	GalR3 antagonist 72.7 | GalR3 antag conf 40.7 | CNG parental inactive
COCCn1c(=O)[nH]c(=O)c2c1nc(-c1cc(Br)c3c(c1)OCO3)n2Cc1ccccc1	GalR3 antagonist 15 | GalR3 antag conf 16 | CNG parental inactive
CCC(CC)C(=O)Nc1ccc([N+](=O)[O-])cn1	GalR3 antagonist 16 | GalR3 antag conf 24 | CNG parental inactive
CC(=O)CC[C@@H]1CC[C@]2(CCCN(C(=O)C3CCCC3)C2)O1	none (no result: Gli-Sufu antag, GalR3 antagonist, 697 NFkB inh, Jurkat NFkB inh)
CC1=CC(C)(C)n2c(O)c(N=NC(N)=S)c3c(C)ccc1c32	GalR3 antagonist 14.2 | GalR3 antag conf inactive | CNG parental inactive
CCOC(=O)c1cc[n+](CC(=O)c2ccc(F)cc2)cc1	GalR3 antagonist 15 | GalR3 antag conf inactive | CNG parental inactive
CCOC(=O)Cn1nc(C)c(NC(=O)COc2cccc(Cl)c2)c1C	GalR3 antagonist 21 | GalR3 antag conf inactive | CNG parental inactive
CCOc1ccc(NS(=O)(=O)c2ccc(-c3cnc(C4CC4)o3)cc2)cc1	none
COC(=O)CCCN=C1SCCN1Cc1ccccc1	GalR3 antagonist 15 | GalR3 antag conf inactive | CNG parental inactive
CCO[C@@H]1OC(C(=O)NCc2ccccc2)=C[C@H](C2CC2)[C@H]1CCCO	none (no result: GalR3 antagonist) | GalR3 antag conf inactive | CNG parental inactive
COc1cc2c(cc1OC)C(c1ccc3c(c1)OCO3)C1=C(CC(C)(C)CC1=O)N2 (stereo not given)	GalR3 antagonist 13 | GalR3 antag conf 29 | CNG parental inactive
CC1(CSc2ccccc2)CC(=O)N1 (stereo not given)	GalR3 antagonist 20.9 (no result: Gli-Sufu antag, 697 NFkB inh, Jurkat NFkB inh) | GalR3 antag conf 28.6 | CNG parental inactive
COc1cc2c(cc1OC)-c1cc(Nc3ccc(N(C)C)cc3)nc(=O)n1CC2	GalR3 antagonist 36.3 | GalR3 antag conf 55.3 | CNG parental inactive
O=C(c1cccnc1Cl)N1CCOCC1	GalR3 antagonist 13 | GalR3 antag conf inactive | CNG parental inactive
C[N+](C)(C)C/C=C1/COCO1	GalR3 antagonist 20 | GalR3 antag conf 13 | CNG parental inactive
O=C(CNS(=O)(=O)c1ccc(Cl)s1)N1CCN(c2ccccn2)CC1	none (no result: Gli-Sufu antag, GalR3 antagonist, 697 NFkB inh, Jurkat NFkB inh)
C=CCN(CC#Cc1ccc(C(F)(F)F)cc1)CC=C	none (no result: Gli-Sufu antag, GalR3 antagonist, 697 NFkB inh, Jurkat NFkB inh)
Cc1ccc(-c2nn3c(C)nnc3c3ccccc23)cc1S(=O)(=O)NCCO	none
COCCn1nnnc1C(C(C)C)N(Cc1ccccc1)Cc1cc2cc(OC)ccc2[nH]c1=O (stereo not given)	GalR3 antagonist 65 (no result: 697 NFkB inh, Jurkat NFkB inh) | GalR3 antag conf 60 | CNG parental inactive
O=C(CSc1nnc(-c2ccccc2)n1Cc1ccco1)Nc1ccc(Oc2ccccc2)cc1	none (no result: Gli-Sufu antag, GalR3 antagonist, 697 NFkB inh, Jurkat NFkB inh)
CC(C)c1ccc(N2C(=O)C3C4C=CC(CC4)C3C2=O)cc1 (stereo not given)	none
Fc1ccc(/C=N/NC(=S)Nc2cccnc2)cc1	GalR3 antagonist 21 | GalR3 antag conf inactive | CNG parental inactive
CC(C)(C)N(Cc1cn(Cc2ccccc2)nn1)S(=O)(=O)c1ccccc1Br	none (no result: Gli-Sufu antag, GalR3 antagonist, 697 NFkB inh, Jurkat NFkB inh)
COc1cc(OC)cc(C(=O)O/N=C(\N)c2ccccn2)c1	none
COc1ccc2cc(-c3cn(C(=O)N(c4ccccc4)c4ccccc4)nn3)ccc2c1	none (no result: Gli-Sufu antag, GalR3 antagonist, 697 NFkB inh, Jurkat NFkB inh)
Cc1cccc(NC(=O)c2ccc3c(Cl)c4c(nc3c2)CCCC4)n1	none
O=C1CN(C(=O)COc2cccc(F)c2)c2ccccc2N1	none (no result: Gli-Sufu antag)
CCC(C)NC(=O)COC(=O)Cc1sc(N)nc1-c1ccc(C)cc1 (stereo not given)	none
O=C(Cc1ccc(Cl)cc1)Nc1ccccc1Sc1ccccc1	none
C=CCCC(=O)N(Cc1ccccc1)c1ccccc1C(=O)Nc1cc(OC)ccc1OC	none (no result: Gli-Sufu antag, GalR3 antagonist, 697 NFkB inh, Jurkat NFkB inh)
CC(=O)c1ccc(NC(=O)Nc2ccc(Br)cc2C)cc1	GalR3 antagonist 13.2 | GalR3 antag conf inactive | CNG parental inactive
Cc1cc2ccccn2c1C(=O)Nc1cccc(Cl)c1	GalR3 antagonist 13 | GalR3 antag conf inactive | CNG parental inactive
Cc1cc(C(=O)N/N=C2\CCCc3ccccc32)c(C)o1	none
CC(=O)Nc1ccc(S(=O)(=O)NCC(=O)OCC(=O)N2CCc3ccccc32)cc1	GalR3 antagonist 13 | GalR3 antag conf inactive | CNG parental inactive
COc1ccc(CN2CCC(CNC(=O)NCc3ccccc3)CC2)cc1	none (no result: Gli-Sufu antag, GalR3 antagonist, 697 NFkB inh, Jurkat NFkB inh)

From PubChem
